For part of these data: Measured potencies and affinities stand elsewhere.
Assays:
Set-up in all cases: scale not given: direction of the effect not stated beside the values
[1] = biological target: Protein translocase subunit SecA (Escherichia coli (strain K12)) (UniProt P10408); experiment: Assay to Identify E. coli SecA ATPase Inhibitors; format: functional; details: 30 µM
[2] = biological target: T1, Ubiquitin-activating enzyme e1, putative (Leishmania donovani (strain BPK282A1)) (UniProt E9BSI1); experiment: Leishmania donovani Ubiquitin Activating Enzyme (LdE1); format: functional; details: 30 µM
T1 sequence (whole entry): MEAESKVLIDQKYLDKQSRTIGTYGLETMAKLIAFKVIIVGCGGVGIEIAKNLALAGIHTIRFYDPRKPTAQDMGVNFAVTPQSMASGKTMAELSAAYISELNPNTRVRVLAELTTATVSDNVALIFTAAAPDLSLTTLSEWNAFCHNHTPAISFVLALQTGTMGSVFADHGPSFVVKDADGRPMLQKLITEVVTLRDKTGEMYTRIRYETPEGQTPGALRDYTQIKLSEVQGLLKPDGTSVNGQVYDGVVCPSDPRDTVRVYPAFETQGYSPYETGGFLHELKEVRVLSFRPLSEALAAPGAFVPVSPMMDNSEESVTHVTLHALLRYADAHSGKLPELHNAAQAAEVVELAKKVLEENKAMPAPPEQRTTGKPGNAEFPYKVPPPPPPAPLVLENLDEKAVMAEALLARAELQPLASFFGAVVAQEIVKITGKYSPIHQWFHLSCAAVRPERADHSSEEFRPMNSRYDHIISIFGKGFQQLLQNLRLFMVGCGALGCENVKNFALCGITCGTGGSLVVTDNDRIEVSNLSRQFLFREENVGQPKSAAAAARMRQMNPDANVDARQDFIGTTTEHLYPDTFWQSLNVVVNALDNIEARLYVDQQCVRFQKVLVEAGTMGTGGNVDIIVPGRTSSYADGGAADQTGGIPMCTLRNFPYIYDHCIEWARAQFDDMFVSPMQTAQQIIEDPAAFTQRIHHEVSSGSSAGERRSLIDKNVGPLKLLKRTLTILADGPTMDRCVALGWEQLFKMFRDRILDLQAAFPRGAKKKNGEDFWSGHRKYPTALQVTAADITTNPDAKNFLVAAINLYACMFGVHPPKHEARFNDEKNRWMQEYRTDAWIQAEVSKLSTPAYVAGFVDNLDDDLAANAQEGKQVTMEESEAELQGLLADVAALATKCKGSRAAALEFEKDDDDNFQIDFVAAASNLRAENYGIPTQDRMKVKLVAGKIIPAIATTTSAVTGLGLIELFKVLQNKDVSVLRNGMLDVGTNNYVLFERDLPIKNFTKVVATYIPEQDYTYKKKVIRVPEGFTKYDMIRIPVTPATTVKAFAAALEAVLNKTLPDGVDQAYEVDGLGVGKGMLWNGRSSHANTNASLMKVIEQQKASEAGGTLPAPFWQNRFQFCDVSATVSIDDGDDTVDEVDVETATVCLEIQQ

[3] = biological target: T2, Aspartate--tRNA(Asp/Asn) ligase (Mycobacterium tuberculosis (strain ATCC 25618 / H37Rv)) (UniProt P9WFW3); experiment: Assay for Asp RNA synthetase-1 from Mycobacterium tuberculosis; format: functional; details: 30 µM; further: in the data most compounds retested in dose-response had high values
T2 sequence (whole entry): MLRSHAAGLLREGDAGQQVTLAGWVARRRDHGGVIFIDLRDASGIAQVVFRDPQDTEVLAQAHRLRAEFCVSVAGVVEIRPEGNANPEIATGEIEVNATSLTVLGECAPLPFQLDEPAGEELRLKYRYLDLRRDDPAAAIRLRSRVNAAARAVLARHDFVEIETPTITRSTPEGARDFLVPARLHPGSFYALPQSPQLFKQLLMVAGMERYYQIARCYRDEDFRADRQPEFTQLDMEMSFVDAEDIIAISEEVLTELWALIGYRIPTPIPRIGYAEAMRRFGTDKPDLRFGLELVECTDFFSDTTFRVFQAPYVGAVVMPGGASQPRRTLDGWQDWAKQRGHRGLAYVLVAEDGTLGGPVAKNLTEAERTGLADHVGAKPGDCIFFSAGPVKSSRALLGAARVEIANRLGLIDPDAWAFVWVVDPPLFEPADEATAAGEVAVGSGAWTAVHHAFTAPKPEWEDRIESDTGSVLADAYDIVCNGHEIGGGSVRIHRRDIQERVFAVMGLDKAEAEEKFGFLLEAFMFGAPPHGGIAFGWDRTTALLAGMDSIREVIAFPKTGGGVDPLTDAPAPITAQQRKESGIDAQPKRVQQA

[4] = biological target: AMP-activated protein kinase, AMPK (Homo sapiens) (UniProt P54646+O43741+P54619+Q9UGJ0+Q9Y478+Q13131+Q9UGI9); experiment: AMP-dependent Kinase enzyme assay. An in vitro enzyme assay that detects ADP turnover that is directly proportional to AMPK activity. This uses naive AMPK that is activated during the assay with MK-8722; format: functional; details: 30 µM
[5] = biological target: Sialic acid-binding Ig-like lectin 9 (Homo sapiens) (UniProt Q9Y336); experiment: Hs-Siglec9 ALPHAscreen SOP 20170721; details: 10 µM
[6] = tested on: Trypanosoma cruzi; experiment: Trypanosoma cruzi phosphomannomutase and mannose-1-phosphate guanylyltransferase assay; format: functional; details: 10 µM
[7] = biological target: T3, Arginase-2, mitochondrial (Homo sapiens) (UniProt P78540); experiment: in vitro enzyme assay to detect the production of urea directly proportional to the activity of Arginase II; format: functional; details: 33.3 µM; further: in the data most compounds retested in dose-response had high values
T3 sequence (whole entry): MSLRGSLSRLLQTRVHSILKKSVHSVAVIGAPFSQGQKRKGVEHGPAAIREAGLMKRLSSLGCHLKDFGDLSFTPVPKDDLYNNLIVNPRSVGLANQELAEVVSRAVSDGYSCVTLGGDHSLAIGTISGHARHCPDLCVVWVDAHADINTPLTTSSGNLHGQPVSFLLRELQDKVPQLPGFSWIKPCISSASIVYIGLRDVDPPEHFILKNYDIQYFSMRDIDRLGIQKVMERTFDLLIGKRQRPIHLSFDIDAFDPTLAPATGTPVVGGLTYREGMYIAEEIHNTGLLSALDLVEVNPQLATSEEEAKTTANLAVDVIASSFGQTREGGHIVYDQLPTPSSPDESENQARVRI

[8] = biological target: T4, Proteasome subunit beta (Trypanosoma cruzi) (UniProt O96673); experiment: Trypanosoma cruzi proteasome chymotrypsin-like activity (TcProtChymo) assay.; further: in the data most compounds retested in dose-response had high values; format: functional; details: 9.37 µM
T4 sequence (whole entry): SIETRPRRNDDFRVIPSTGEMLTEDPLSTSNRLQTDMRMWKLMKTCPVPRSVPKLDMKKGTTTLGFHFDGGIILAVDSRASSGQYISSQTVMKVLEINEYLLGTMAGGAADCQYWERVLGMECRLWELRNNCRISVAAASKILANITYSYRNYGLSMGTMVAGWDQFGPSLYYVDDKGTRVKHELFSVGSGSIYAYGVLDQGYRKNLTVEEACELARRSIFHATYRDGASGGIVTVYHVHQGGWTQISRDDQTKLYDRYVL

[9] = species: Homo sapiens; experiment: To identify inhibition of the IFN signalling (Jak-Stat) pathway via expression of an eGFP reporter gene under the control of an IFN-stimulated response element (ISRE) containing MxA promoter.; format: functional; details: 30 µM
[10] = biological target: Shiga toxin 2 (Escherichia coli O157:H7) (UniProt P09385+P09386); experiment: E. coli 0.157:H7 Shiga Toxin SOP - stx2 screening assay; format: functional; details: 30 µM
[11] = biological target: T5, Tyrosyl-tRNA synthetase, putative (Trypanosoma cruzi (strain CL Brener)) (UniProt Q4DSP6); experiment: Trypanosoma cruzi tyrosyl tRNA synthetase (TcYRS) _High Tyrosine SOP; format: functional; details: 30 µM; further: in the data most compounds retested in dose-response had high values
T5 sequence (whole entry): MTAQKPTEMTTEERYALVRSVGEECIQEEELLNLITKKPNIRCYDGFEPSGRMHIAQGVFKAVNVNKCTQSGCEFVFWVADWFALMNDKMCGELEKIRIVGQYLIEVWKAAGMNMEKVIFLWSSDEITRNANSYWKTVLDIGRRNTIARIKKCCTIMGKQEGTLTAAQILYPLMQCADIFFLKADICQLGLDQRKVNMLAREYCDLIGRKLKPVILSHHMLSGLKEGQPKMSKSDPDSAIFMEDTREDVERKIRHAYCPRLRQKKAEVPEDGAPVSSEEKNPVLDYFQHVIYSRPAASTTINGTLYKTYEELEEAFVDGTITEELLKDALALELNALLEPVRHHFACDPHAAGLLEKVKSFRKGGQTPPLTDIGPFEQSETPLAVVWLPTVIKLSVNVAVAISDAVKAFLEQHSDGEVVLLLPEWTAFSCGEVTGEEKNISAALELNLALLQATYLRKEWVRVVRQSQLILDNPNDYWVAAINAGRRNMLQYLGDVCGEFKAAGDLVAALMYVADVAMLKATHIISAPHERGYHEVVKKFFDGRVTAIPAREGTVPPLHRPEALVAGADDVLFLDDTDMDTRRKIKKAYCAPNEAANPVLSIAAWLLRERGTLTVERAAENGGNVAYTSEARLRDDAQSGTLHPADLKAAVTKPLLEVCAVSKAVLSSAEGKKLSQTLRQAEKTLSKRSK

[12] = biological target: T5, Tyrosyl-tRNA synthetase, putative (Trypanosoma cruzi (strain CL Brener)); experiment: Trypanosoma cruzi tyrosyl tRNA synthetase (TcYRS) SOP; format: functional; details: 30 µM
[13] = biological target: Chromo domain-containing protein 1 (Saccharomyces cerevisiae (strain ATCC 204508 / S288c) (Baker's yeast)) (UniProt P32657); experiment: ScCHD-1 Enzyme Inhibition Assay; format: functional; details: 30 µM; further: in the data most compounds retested in dose-response had high values
Chromo domain-containing protein 1 (Saccharomyces cerevisiae (strain ATCC 204508 / S288c) (Baker's yeast)), sequence (P32657 whole entry, the tested form may be a part): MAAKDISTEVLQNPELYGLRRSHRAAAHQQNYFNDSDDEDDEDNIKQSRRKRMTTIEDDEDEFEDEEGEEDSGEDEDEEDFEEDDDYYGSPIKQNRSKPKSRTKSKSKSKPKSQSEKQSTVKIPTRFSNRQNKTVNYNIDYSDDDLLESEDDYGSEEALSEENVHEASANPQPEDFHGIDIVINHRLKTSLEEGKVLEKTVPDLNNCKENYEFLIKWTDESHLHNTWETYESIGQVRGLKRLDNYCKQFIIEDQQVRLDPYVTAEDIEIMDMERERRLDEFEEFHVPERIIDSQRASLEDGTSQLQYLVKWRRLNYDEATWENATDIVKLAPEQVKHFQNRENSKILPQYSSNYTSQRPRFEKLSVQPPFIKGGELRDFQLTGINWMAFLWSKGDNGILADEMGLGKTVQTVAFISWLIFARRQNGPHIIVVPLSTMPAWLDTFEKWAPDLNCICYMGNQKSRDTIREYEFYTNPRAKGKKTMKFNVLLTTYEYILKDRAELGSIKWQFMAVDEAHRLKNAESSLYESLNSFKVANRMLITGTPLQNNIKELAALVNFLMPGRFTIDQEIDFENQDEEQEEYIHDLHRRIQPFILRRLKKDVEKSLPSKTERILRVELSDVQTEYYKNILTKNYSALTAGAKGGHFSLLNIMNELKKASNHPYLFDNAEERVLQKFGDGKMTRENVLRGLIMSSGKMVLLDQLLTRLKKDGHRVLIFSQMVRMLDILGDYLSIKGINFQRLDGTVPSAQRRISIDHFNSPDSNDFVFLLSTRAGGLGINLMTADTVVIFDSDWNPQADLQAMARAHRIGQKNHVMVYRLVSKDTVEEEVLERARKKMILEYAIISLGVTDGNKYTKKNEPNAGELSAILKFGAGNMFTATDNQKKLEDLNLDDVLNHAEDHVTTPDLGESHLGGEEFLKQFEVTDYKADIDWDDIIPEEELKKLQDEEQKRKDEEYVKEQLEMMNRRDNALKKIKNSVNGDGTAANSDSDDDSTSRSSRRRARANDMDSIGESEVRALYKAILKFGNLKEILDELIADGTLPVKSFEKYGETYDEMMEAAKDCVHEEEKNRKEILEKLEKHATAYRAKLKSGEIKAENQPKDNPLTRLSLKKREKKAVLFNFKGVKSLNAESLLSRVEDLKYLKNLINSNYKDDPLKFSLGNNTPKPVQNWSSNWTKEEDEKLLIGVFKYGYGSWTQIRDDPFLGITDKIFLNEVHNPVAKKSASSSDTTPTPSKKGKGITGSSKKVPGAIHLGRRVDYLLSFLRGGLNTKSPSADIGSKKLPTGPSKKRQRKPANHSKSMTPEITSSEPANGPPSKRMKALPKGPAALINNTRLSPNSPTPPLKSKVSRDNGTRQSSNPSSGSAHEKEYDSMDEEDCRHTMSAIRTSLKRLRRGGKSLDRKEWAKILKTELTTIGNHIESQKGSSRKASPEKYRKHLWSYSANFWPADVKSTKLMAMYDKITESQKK

Sialic acid-binding Ig-like lectin 9 (Homo sapiens), sequence (Q9Y336 whole entry): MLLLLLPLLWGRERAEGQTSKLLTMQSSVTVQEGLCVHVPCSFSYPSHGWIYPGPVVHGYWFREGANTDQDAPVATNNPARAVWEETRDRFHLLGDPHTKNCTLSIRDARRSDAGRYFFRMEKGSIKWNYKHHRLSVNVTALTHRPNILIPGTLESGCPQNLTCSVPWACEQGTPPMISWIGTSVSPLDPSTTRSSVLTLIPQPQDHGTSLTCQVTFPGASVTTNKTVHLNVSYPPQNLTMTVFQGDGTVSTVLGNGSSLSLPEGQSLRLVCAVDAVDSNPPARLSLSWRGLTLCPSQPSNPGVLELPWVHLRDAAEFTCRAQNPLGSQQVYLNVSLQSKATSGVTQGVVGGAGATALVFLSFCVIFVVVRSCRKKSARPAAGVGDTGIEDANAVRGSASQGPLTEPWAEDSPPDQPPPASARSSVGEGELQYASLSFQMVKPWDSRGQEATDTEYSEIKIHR
Protein translocase subunit SecA (Escherichia coli (strain K12)), sequence (P10408 whole entry): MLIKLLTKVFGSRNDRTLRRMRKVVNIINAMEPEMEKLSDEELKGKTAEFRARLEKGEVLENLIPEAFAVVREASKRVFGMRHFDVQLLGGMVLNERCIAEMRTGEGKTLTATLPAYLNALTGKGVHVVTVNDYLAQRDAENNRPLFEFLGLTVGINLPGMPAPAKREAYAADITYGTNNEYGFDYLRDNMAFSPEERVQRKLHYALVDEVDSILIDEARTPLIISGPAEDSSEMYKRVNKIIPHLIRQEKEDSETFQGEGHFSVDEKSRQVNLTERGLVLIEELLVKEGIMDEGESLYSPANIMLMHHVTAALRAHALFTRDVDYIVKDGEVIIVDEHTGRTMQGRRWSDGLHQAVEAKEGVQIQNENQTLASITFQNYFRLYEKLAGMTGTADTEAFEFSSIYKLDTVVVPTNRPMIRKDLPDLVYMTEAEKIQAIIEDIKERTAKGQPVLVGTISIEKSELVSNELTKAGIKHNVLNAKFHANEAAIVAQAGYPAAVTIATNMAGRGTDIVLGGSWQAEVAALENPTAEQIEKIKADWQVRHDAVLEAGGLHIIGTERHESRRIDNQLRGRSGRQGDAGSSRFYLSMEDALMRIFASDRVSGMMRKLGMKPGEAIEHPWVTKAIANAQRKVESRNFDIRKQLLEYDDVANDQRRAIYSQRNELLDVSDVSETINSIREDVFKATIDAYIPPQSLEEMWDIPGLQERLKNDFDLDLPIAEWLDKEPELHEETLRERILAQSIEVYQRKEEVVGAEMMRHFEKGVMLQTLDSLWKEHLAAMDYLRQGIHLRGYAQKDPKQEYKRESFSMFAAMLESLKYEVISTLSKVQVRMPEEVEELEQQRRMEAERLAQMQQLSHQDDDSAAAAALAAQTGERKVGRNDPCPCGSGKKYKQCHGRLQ

Row | SMILES | Percent Effect [1] [%] | Percent Effect [2] [%] | Percent Effect [3] [%] | Percent Effect [4] [%] | Percent Effect [5] [%] | Percent Effect [6] [%] | Percent Effect [7] [%] | Percent Effect [8] [%] | Percent Effect [9] [%] | Percent Effect [10] [%] | Percent Effect [11] [%] | Percent Effect [12] [%] | Percent Effect [13] [%]
1 | O=C1[C@H]2CN(CC3CC3)C[C@H]2CN1c1ccsc1 | -6.19 | -2.7 | 1.21 | 4.91 | -3.17 | -2.44 | -1.59 | 6.27 | -11.2 | -5.46 | 3.24 | 0 | 5.84
2 | CN1C(=O)C2(CCN(CC3CC3)CC2)c2ccccc21 | -0.0958 | 10.8 | -2.95 | -1.71 | -10.2 | -6.16 | 0.955 | 16.4 | -8.93 | -0.91 | 2.16 | 17.9 | -2.43
3 | c1cc(NC2CC3(CCN(Cc4cc[nH]n4)C3)C2)ncn1 (configuration not stated) | -3.9 | -4.05 | -4.78 | 5.87 | 0.0436 | 5.73 | -3.02 | 2.18 | -4.19 | 0.0104 | 2.15 | 3.9 | -8.87
4 | Cc1ccc(N2CCO[C@H]3CN(Cc4cnn(C)c4)C[C@H]32)nn1 | -2.13 | -2.7 | -2.15 | 0.154 | -4.13 | -6.55 | 4.78 | 18.4 | 0.179 | -2.36 | 6.49 | 10.3 | 2.29
5 | Cc1cc(CN2C[C@@H]3CCCO[C@@H]3[C@H](Nc3ccccn3)C2)no1 | -6.36 | 8.11 | 1.17 | 2.41 | 16.5 | 1.47 | 4.22 | 7.3 | 2.28 | 10.7 | 5.38 | 16.1 | -5.82
6 | Cc1cc(CC(=O)N2CCN(CC3CC3)[C@@H]3CS(=O)(=O)C[C@@H]32)ccc1F | -1.82 | 6.94 | 3.29 | 35.7 | -0.65 | 0.0972 | 3.53 | 7.02 | -1.41 | 1.5 | 7.37 | -15.4 | -3.03
7 | CC(C)N1CCc2c(CN(C)Cc3ccco3)cncc2C1 | -2.76 | 0 | -1.51 | 0.165 | 16.7 | -3.86 | -22.8 | 0.171 | -0.596 | -0.895 | 4.17 | -7.5 | -4.61
8 | COCC(=O)NC(C)Cc1cccc(OC)c1 (configuration not stated) | -1.72 | 13.2 | -2.52 | 3.57 | 6.63 | 6.77 | -0.383 | 11.5 | 8.48 | 24.3 | 10.3 | 21.9 | -8.88
9 | Cc1nnc(N2CCCC3(CN(Cc4ccncc4)CCO3)C2)o1 (configuration not stated) | 3.96 | 5.48 | -2.96 | 0.217 | 8.21 | -4.76 | -2 | 20.3 | 6.92 | -16.9 | 4.17 | 16.1 | 0.771

From ChEMBL document CHEMBL3988442, “University of Dundee, Small-Polar-MMV Screening Library” (2021)
